The list is not random: actives were taken first. Their share in the collection is about 8.3%.
FBPA Giardia inh: inhibitors of Giardia lamblia fructose-1,6-bisphosphate aldolase | purified Giardia FBPA | Potency, µM (titrated, usually from 59.6 µM), for inactives: at the top dose activity, negative = inhibition, most hits filed as inhibitors | 290,000 tested, 0.71% active | A8B2U2 | AID 2451; also: potency is read from the fitted curve at half-maximal effect; nearly all actives have a fitted effect of over 55% in size
Target sequence (A8B2U2 whole entry, looked up): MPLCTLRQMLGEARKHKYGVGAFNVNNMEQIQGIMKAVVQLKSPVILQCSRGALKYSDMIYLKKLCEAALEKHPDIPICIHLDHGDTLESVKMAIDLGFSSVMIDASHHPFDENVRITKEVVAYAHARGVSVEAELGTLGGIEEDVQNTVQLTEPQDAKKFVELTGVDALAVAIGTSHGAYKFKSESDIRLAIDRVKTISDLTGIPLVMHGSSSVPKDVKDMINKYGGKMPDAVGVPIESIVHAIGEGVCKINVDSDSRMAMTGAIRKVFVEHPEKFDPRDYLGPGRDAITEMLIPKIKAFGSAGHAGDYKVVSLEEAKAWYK
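40 nM FBPA preincubated 10 min at RT with compound (up to 57.5 uM final), then substrate plus GAPDH/TPI/NAD/arsenate coupling and diaphorase/resazurin added. Fluorescence read after 20 min at RT, 525/598 nm.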
MARV entry inh: blocks Marburg virus binding to or entry into cells | Marburg virus pseudotyped entry inhibition, cell reporter | Potency, µM (top dose mostly 37.8 µM), for the others: top-dose activity change, negative = inhibition, hits mostly inhibitors | 300,000 tested, 1.8% active | AID 540276; calls by dose curve; tested in HEK293 cells; also: potency is read from the fitted curve at half-maximal effect
HCMV inh: human cytomegalovirus inhibition; HFF cells, HCMV-luciferase reporter, 72 h; hits give low values; activity change, negative = inhibition, % at 57.5 µM; 410,000 tested, 4.5% active; AID 1259415; in the data active = activity change below about -60%; inconclusive = no clear call, values can overlap the other calls; inactive = above about -39%
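Steps: HFFs plated, 16 h 37C; compounds added; HCMV-luciferase added to MOI 1 PFU/cell; 72 h 37C; OneGlo reagent, 5 min room temperature; luminescence read, normalized to controls.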
FMDV antiviral: foot and mouth disease virus antiviral activity; AID 1159524; 410,000 tested, 1.2% active; FMDV antiviral cell-based qHTS; Potency, µM (series often up to 57.9 µM), inactives show top-dose activity change, negative = inhibition, most hits filed as inhibitors; calls by dose curve; tested in HEK293T cells; also: read-out not given here; potency is read from the fitted curve at half-maximal effect; nearly all actives have a fitted effect of over 45% in size
HCV inhibitor: inhibitors of hepatitis C virus infection | Potency, µM (titrated, usually from 41.8 µM), inactives show at the highest dose activity change, negative = inhibition, most hits filed as inhibitors | 340,000 tested, 3.4% active | Huh7.5.1 HCVcc-Cre infection, luciferase reporter, 44 h; also: potency is read from the fitted curve at half-maximal effect
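Cells (1,000/well) were plated 4 h before compound, then infected with HCVcc-Cre virus (~0.5 moi). After 44 h further culture, infection was read as luciferase luminescence following a 15 min substrate incubation at room temperature.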
LASV entry inh: inhibitors of Lassa virus binding or cell entry; Lassa virus pseudotype entry inhibition, cell reporter; Potency, µM (series often up to 37.9 µM), for the others: at the top dose activity change, negative = inhibition, actives largely listed as inhibitors; 300,000 tested, 1.2% active; calls by dose curve; tested in HEK293 cells; also: potency is read from the fitted curve at half-maximal effect; nearly all actives have a fitted effect of over 50% in size
* marks the source's active call; other numbers are inactive results; ? = inconclusive; · = not tested or not shown; [ ] = dose if it differs, or a comment. Unless noted, calls follow the shape of the dose curve; as a rule, active = well fitted curve in the direction sought with a large enough effect; inconclusive = small, poorly fitted or top-dose-only effect, or another doubt; inactive = no such curve, though single readings can be large; an effect the other way counts as inactive or inconclusive. % is scaled to controls: 0 for no effect and ±100 for the full control effect.

SMILES | FBPA Giardia inh | MARV entry inh | HCMV inh | FMDV antiviral | HCV inhibitor | LASV entry inh
O=C(NCCc1ccccc1)c1ccc(NC(=O)C2CCCCC2)cc1 | · | · | 6 | -3% | 5% | ·
CC(=O)c1cccc(NC(=O)c2oc(=O)c3ccccc3c2-c2ccccc2)c1 | · | · | -1 | 0% | · | -11%[46.1 µM]
COc1ccc(NC(=O)CN(c2ccc([N+](=O)[O-])cc2)S(=O)(=O)c2ccccc2)c(OC)c1 | -10% | -22% | 2 | 5% | ? | -23%
CC(C)(C)OC(=O)N1CCCC1C(=O)NC1COC2CC(n3cc(F)c(=O)[nH]c3=O)OC12 (centres undefined) | 4% | · | · | · | · | ·
CCOC(=O)c1sc(=S)n(-c2cc(F)ccc2F)c1N | -5% | 13% | -40 | ? | -26% | -8%
CCOc1ccc(S(=O)(=O)N2CCN(C(=O)c3ccc(C)c(S(=O)(=O)N4CCOCC4)c3)CC2)cc1 | · | ? | -61* | ? | ? | ?
C[C@@H]1C[C@](C)(C(=O)c2ccco2)C=C1c1ccco1 | 0% | 6%[14.2 µM] | · | · | · | ·
O=C(NCCc1ccccc1)c1ccc(NC(=O)C2CCC2)cc1 | · | · | 52 | 65% | 0.63µM* | ?
COc1ccc(/C=N/NC(=O)c2ccccc2)cc1CN1CCN(c2ccc(F)cc2)CC1 | 2% | -4% | -15 | -2% | -23% | 1%
Cn1cc([N+](=O)[O-])c(C(=O)Nc2ccc3c(C(F)(F)F)cc(=O)oc3c2)n1 | · | · | -99* | -17% | ? | ·
CC(=O)COC(=O)c1ccc2noc(-c3ccccc3)c2c1 | -6% | ? | -68* | -2% | -18% | -2%
N#C/C(=C\c1cccc([N+](=O)[O-])c1)C(=O)NCc1ccc(Cl)cc1 | -6% | ? | -98* | ? | -27% | 0%
CCOC(=O)N1CCc2c(sc3c2c(=O)n(-c2ccc(Cl)cc2)c(=O)n3CC(=O)Nc2ccccc2)C1 | · | · | 9 | -13% | · | 4%[46.1 µM]
COC(=O)[C@](C)(N)Cc1ccc(O)cc1 | · | 7% | · | · | · | ·
CCS(=O)(=O)c1ccc(OC)c(Nc2ncc(-c3cccc(F)c3)o2)c1 | · | · | · | · | · | -34%
O=C1N/C(=N/N=C/c2ccc(O)cc2)SC1Cc1ccccc1 (centres undefined) | 1% | 0% | 0 | 5% | 23% | 1.5µM*
CCN1C(=O)C(Cc2nc3ccccc3c(=O)n2-c2cccc(C)c2)c2ccccc21 (centres undefined) | · | -1%[46.1 µM] | -8 | 16% | · | -20%[46.1 µM]
O=C(CCCN1C(=O)c2cccc3cccc(c23)C1=O)N1CCN(c2ccc(F)cc2)CC1 | 4% | ? | -37 | 22µM* | 11µM* | ?
Cc1cc(-c2ccnc(-n3ncc(C(=O)NCCc4cccnc4)c3C)n2)c(C)s1 | · | · | · | -3% | · | ·
COc1ccc(C(=O)Nc2ccc3nc4c(c(Nc5ccc(OC)c(OC)c5)c3c2)CCCC4)c(OC)c1 | · | ? | -92* | -17% | · | -11%[46.1 µM]
Cc1cc(O)c(C(C)C)cc1Cl | -6% | · | · | · | · | ·
CCOc1ccc(-c2cnc(NCc3cccc(Cl)c3)n2C)cc1 | · | ? | ? | -8% | · | -4%[46.1 µM]
Cc1[nH]c2ccccc2c1C(C#N)(C#N)C1C(=O)c2ccccc2C1=O | 10µM* | · | 0 | -18% | 1% | ·
Cc1nn(C)c2c1c(C(F)(F)F)cc(=O)n2C(C)C(=O)NCCc1ccccc1 (centres undefined) | · | · | -2 | -1% | · | 12%[46.1 µM]
CCc1ccc(-c2cc(C)no2)cc1S(=O)(=O)N1CCN(c2ccc(F)cc2)CC1 | 5% | · | ? | ? | 5µM* | ·
O=C(C1=C[C@@H](c2ccccc2)C[C@@H](OCc2ccc(CO)cc2)O1)N1CCN(Cc2ccc3c(c2)OCO3)CC1 | -11% | · | -2 | 0% | 11µM* | ·
CCCCCCCC(=O)Nc1ccc(C(=O)N/N=C/c2cccc([N+](=O)[O-])c2)cc1 | 7% | ? | -69* | -10% | ? | ?
CC(=O)c1ccc(S(=O)(=O)N2CCN(CCOc3ccc(Br)cc3)CC2)cc1 | · | · | ? | 18µM* | ? | ·
O=C(O)COc1ccc(/C=N/NC(=O)Cc2ccc(Cl)cc2)cc1 | 12% | ? | -101* | -21% | 3% | -6%[46.1 µM]
